Among all 310,000 compounds or so, about 14,000 (4.5%) showed an effect of 50% or more. Effects have a minus sign here. For the sample, strong results were picked, then their nearest neighbours and some compounds at random.
Molecular target: human ether-à-go-go-related gene (hERG) potassium channel (human, UniProt Q12809)
Assay: primary screen, population patch clamp on CHO cells stably expressing hERG; higher = less effect of the substance
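Note: peak tail current of the secondary pulse compared with the same well before compound.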

human ether-à-go-go-related gene (hERG) potassium channel, sequence (Q12809 whole entry, looked up): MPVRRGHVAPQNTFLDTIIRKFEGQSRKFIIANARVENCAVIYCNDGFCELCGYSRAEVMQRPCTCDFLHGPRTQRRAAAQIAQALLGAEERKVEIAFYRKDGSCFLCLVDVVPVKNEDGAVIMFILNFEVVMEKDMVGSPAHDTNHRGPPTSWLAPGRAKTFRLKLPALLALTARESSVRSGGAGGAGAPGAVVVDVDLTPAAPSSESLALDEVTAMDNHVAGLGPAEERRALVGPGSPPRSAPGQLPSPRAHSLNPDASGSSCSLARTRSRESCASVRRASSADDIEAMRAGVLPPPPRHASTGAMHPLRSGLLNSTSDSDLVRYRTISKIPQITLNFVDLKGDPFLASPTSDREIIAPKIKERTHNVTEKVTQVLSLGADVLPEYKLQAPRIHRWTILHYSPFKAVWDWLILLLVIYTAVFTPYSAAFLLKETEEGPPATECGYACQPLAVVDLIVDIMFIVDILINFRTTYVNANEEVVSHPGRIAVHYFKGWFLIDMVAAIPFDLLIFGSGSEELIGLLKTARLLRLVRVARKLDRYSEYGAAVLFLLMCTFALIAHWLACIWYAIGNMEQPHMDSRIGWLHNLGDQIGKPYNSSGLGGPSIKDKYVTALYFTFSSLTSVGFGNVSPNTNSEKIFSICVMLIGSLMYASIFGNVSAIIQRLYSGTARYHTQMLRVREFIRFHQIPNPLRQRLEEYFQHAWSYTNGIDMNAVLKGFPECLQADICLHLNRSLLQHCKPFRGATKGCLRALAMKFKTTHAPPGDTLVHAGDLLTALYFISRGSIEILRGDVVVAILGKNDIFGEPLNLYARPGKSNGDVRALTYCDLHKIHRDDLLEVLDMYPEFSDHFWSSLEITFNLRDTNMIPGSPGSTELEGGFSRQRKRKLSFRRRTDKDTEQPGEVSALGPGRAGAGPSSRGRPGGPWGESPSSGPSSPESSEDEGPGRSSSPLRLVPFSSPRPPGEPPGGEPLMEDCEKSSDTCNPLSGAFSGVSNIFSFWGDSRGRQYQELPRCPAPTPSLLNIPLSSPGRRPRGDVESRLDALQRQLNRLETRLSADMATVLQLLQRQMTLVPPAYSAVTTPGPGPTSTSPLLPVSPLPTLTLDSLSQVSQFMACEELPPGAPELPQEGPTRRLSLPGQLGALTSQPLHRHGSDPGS

| SMILES | hERG current change (%, negative = inhibition) at 10uM |
| --- | --- |
| CN(C)S(=O)(=O)c1cccc(C(=O)Nc2cc(Cl)cc(Cl)c2)c1 | 4.25% |
| Cc1cc(=O)[nH]c(COc2ccccc2)n1 | 17.2% |
| Cc1cc(O)cc(O)c1C=NCc1ccco1 | -8.53% |
| Cc1ccc(S(=O)(=O)N(CCCN2CCCC2=O)Cc2cc3c(C)ccc(C)c3[nH]c2=O)cc1 | -64% |
| CC1CCC(CN2C(Nc3ccccc3)=NC[C@@H]2C)CC1 (some centres unmarked) | -9.6% |
| Cc1cccc(NC(=S)N(CCCN(C)C)Cc2cc3cc4c(cc3[nH]c2=O)OCO4)c1 | -52.7% |
| O=C(C1CCN(S(=O)(=O)c2ccc(Cl)cc2)CC1)N1CCN(c2ccccn2)CC1 | -64.7% |
| Cc1ccc(C(=O)C2=C(O)C(=O)N(Cc3cccnc3)C2c2cccc([N+](=O)[O-])c2)o1 (centres unmarked) | -9.76% |
| COc1ccc(O)c(CN2CCN(C/C=C/c3ccccc3)CC2)c1 | -51.9% |
| O=C(/C=C/c1cccc([N+](=O)[O-])c1)N1CCOCC1 | -3.86% |
| COc1cc(C(=O)OCC(=O)c2cc(C)n(CC3CCCO3)c2C)cc(OC)c1C (centres unmarked) | -68% |
| NC(=S)N=Nc1c(O)n(CCCl)c2ccc(Br)cc12 | -27.4% |
| COc1ccc(OC)c(CN2CCN(C(=O)CNC(=O)c3cc(C)cc(C)c3)CC2)c1 | -42.7% |
| Cc1cc(NC(=O)C(C)SCC(=O)OCC(=O)N(Cc2ccccc2)C(C)(C)C)no1 (centres unmarked) | -35.4% |
| O=C(CN1C(=O)c2ccccc2C1=O)Nc1cc(C(=O)O)cc(C(=O)O)c1 | 7.72% |
| CCOc1ccccc1CN1CCN(Cc2cc(=O)c3ccccc3[nH]2)CC1CCO (centres unmarked) | -66.6% |
| COc1cccc(N2CCN(C(=O)c3ccc(CS(=O)Cc4ccc(C)cc4)o3)CC2)c1 (centres unmarked) | -11.4% |
| COc1ccccc1N1CCN(c2nc(C)nc3c2oc2ccccc23)CC1.Cl | -1.5% |
| CCN1CCCC1CNC(=O)c1ccccc1Cl (centres unmarked) | -10.6% |

| SMILES | hERG current change (%, negative = inhibition) at 10uM |
| --- | --- |
| COc1ccc2c(=O)c(C(=O)O)c(-c3ccc4c(c3)OCO4)n(C)c2c1 | 17.2% |
| CC(C)CNS(=O)(=O)c1ccc(CCC(=O)N2CCN(c3ccc(F)cc3)CC2)cc1 | -50.3% |
| CN(C)S(=O)(=O)c1ccc(N2CCCC2)c(C(=O)NCc2cccc(C(F)(F)F)c2)c1 | 4.61% |
| C/C(=N\Nc1nc2ccccc2[nH]1)c1cccs1 | -19.2% |
| OCCCc1nc2n(n1)C(c1ccccc1Cl)C=C(c1cccs1)N2 (centres unmarked) | -5.71% |
| COc1ccc(CN2CCN(Cc3cccc(Oc4ccccc4)c3)CC2)c(OC)c1OC.O=C(O)C(=O)O | -58% |
| CCN1CCN(S(=O)(=O)c2cc(C(=O)O)ccc2Cl)CC1.Cl | -3.34% |
| COc1cc(NC(=O)CCN2CCN(Cc3ccccc3)CC2)cc(OC)c1 | -20.1% |
| S=c1[nH]cc(-c2ccccc2)n1-c1ccccc1Cl | 9.61% |
| O=C(NNC(=O)C1CCN(C(=O)Nc2ccccc2)CC1)c1ccc([N+](=O)[O-])cc1 | 2.62% |
| Cc1ccc(CN2CCN(Cc3nc(C(C)C)cs3)CC2CCO)cc1 (centres unmarked) | -68.5% |
| CCC(=O)Nc1cccc(C(=O)/C=C/c2ccccc2)c1 | -37% |
| Cc1cccc(-n2cc(CN(C)Cc3nccn3C)c(-c3cccc(F)c3)n2)c1 | -6.01% |
| Cn1c(CNC(=O)c2ccc(Cl)cc2)nnc1SCC(=O)N1CCOCC1 | 15.4% |
| COc1ccc(-c2c(C#N)c(C)nc3c2C(=O)c2ccccc2-3)cc1 | -3.8% |
| CCOC(=O)c1cnc2ccc(OC)cc2c1Nc1ccc(N2CCN(C)CC2)cc1 | -18.2% |
| O=C(COc1ccc(Cl)cc1)NCCNC(=O)c1cnccn1 | 5.3% |
| O=c1c2ccccc2c(-c2ccccc2)nn1-c1ccc(Cl)c(Cl)c1 | 13.3% |
| COc1cccc(-n2nnnc2SCC(=O)NCc2ccco2)c1 | -2.06% |

| SMILES | hERG current change (%, negative = inhibition) at 10uM |
| --- | --- |
| OC(C#CCN1CCCCC1)(c1ccccc1)c1ccccc1 | -24.6% |
| Cc1ccc(CN2[C@@H](CC(C)C)COCCS2(=O)=O)cc1 | -2.46% |
| O=C(c1ccccc1)N1CCN(Cc2c[nH]c3ccccc23)CC1 | -16.4% |
| O=C(NCCCN1CCOCC1)c1ccc(-c2ccc(Cl)cc2)o1 | -55.1% |
| CCN(Cc1ccccc1)C(=O)C1CCN(Cc2ccc(OC)c(OC)c2OC)CC1.O=C(O)C(=O)O | -43.4% |
| Cc1ccc(/C=N/NC(=O)c2ccc(Cn3cc([N+](=O)[O-])cn3)o2)cc1 | -65% |
| NC(=O)Cn1nnc(-c2ccc(CN3CCCCC3)cc2)n1 | 21.6% |
| Cc1ccccc1NC(=O)CSc1nnc(-c2ccco2)c(-c2ccco2)n1 | -53.9% |
| COc1ccc(S(=O)(=O)N2CCCCC2)cc1NC(=O)CCCOc1ccccc1 | -9.13% |
| O=C(CSc1ccc2nnc(-c3ccc(F)cc3)n2n1)NCc1ccco1 | -21.7% |
| COc1ccc(CC(=O)N2CCc3cc(OC)c(OC)cc3C2O)cc1OC (centres unmarked) | 8.05% |
| O=C1C2C3C=CC(C3)C2C(=O)N1/N=C/c1cn(Cc2ccc(F)cc2)c2ccccc12 (centres unmarked) | 5.84% |
| COC(=O)[C@H](CC(C)C)NC(=O)NCCCc1ccccc1 | 1.82% |
| CCC(=O)c1ccc(N2CCN(C(=O)c3ccccc3Br)CC2)c(F)c1 | -26.8% |
| Cc1ccc2nc(N(CCCN(C)C)C(=O)c3ccc(S(=O)(=O)N4CCc5ccccc5C4)cc3)sc2c1.Cl | -25.3% |
| CC(CNS(=O)(=O)c1ccc2c(c1)CC(=O)N2C)c1ccccc1 (centres unmarked) | -12.3% |
| COc1ccc(S(=O)(=O)NCc2ccccn2)cc1NC(=O)c1ccc(Cl)cc1 | -68.8% |
| CC12CCC(C(=O)Nc3ccc(Br)cn3)(OC1=O)C2(C)C (centres unmarked) | 7.13% |

— article PMC4336329 (PLoS ONE, 2015)
